Results published in PubChem BioAssay (NCI).
The panel holds about 83,000 compounds, 20% with a hit somewhere; the sample as a whole holds those more often.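 96-well plates, one dose, 48 hours. Percent growth reported; active if below 10.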 A number with no mark means an inactive call. Calls of active or inactive are those of the source.

Key:
Assay in all cases: NCI-60 one-dose screen, 48 h (100 = growth as untreated, 0 = no growth, -100 = all killed)
Details in all cases: 10 µM
[1] = tested on: HCT-15 colon
[2] = tested on: HT29 colon
[3] = tested on: SNB-75 CNS
[4] = tested on: SNB-19 CNS
[5] = tested on: U251 CNS
[6] = tested on: PC-3 prostate
[7] = tested on: SK-MEL-5 melanoma
[8] = tested on: UACC-62 melanoma
[9] = tested on: LOX IMVI melanoma
[10] = tested on: SK-MEL-28 melanoma

| SMILES | growth [1] | growth [2] | growth [3] | growth [4] | growth [5] | growth [6] | growth [7] | growth [8] | growth [9] | growth [10] |
| --- | --- | --- | --- | --- | --- | --- | --- | --- | --- | --- |
| COc1cc(-c2nc3cc(Cl)c(Cl)cc3[nH]2)ccc1OCC(=O)NN | 65.2% | 98% | 106% | 93% | 91.2% | 73.8% | 91% | 27.5% | 28.5% | 96.4% |
| C[C@]12CC[C@H]3[C@@H](CC=C4C[C@@H](O)CC[C@@]43C)[C@@H]1CC[C@@H]2C(=O)C/C=N/O | 86.4% | 81.1% | 85.4% | 95.1% | 83.8% | 71.9% | 92.8% | 88.6% | 82% | 106% |
| CCOC(=O)C1=C(Nc2ccc(OC)cc2)C(N)=NC1=N | 22% | 11.7% | 51.9% | 66.8% | 51.7% | 40.5% | 21.5% | 30.4% | 52% | 67.3% |
| Oc1ccc(/C=N\Nc2ccccn2)c(O)c1 | 32.7% | 51.6% | 9.86% (active) | 29.4% | 26.5% | 61.3% | 39.4% | 7.44% (active) | -6.3% (active) | 64.5% |
| O=C1CC(c2cccc(-c3cccnc3)c2)=Nc2ccc(Br)cc2N1 | 61.9% | 56.6% | 11.6% | 62.9% | 27.2% | 30.8% | 8.01% (active) | 47.3% | 55.8% | 67.5% |
| O=C(C=P(c1ccccc1)(c1ccccc1)c1ccccc1)c1ccc(Br)cc1 | 95.2% | 79.1% | 90.9% | 98.6% | 97.1% | 41.7% | 96.6% | 67.5% | 73.4% | 109% |
| CC(C)C[C@H](NC(=O)Cn1ccc2ccccc2c1=O)B(O)O | 57.9% | 44.7% | 96.8% | 76.8% | 87.6% | 86.9% | 37.9% | 49.8% | 50.6% | 48.7% |
| CNC(=O)c1cc(Oc2ccc(NC(=O)Nc3ccc(Cl)c(OC4CCCCC4)c3)c(F)c2)ccn1 | 37.7% | 48.1% | 51.5% | 41.2% | 38.8% | 16.6% | 15.6% | 32.2% | 42.3% | 75.4% |
| COc1ccc2nc(NC(=O)Nc3c(F)cccc3F)sc2c1 | 101% | 102% | 118% | 97.2% | 95% | 95% | 91.2% | 94.4% | 106% | 103% |
| N#Cc1ncc(-c2cc(F)ccc2F)c(NC2CCCCCC2)n1 | 82.8% | 94.7% | 67.3% | 64% | 9.98% (active) | 60.7% | 84.9% | 60.9% | 80.6% | 80.8% |
| CCCCCCCOc1cccc(/C=C2/C(=O)N=C3SCCCN32)c1 | 60.8% | 63.9% | 75.1% | 63.4% | 51% | 70.4% | 63.7% | 54.9% | 44.9% | 82.3% |
| NC(N)=NS(=O)(=O)c1ccc(Nc2ccc3nnc(-c4ccncc4)n3n2)cc1 | 100% | 104% | 90.4% | 94.3% | 104% | 107% | 98.3% | 97.1% | 97.2% | 107% |
| COc1cc(Cn2c(-c3ccccc3)cc3c2-c2oncc2CC3)cc(OC)c1 | 15.3% | -8.38% (active) | 19.5% | 34.8% | 18% | 19.2% | 5.07% (active) | 31.6% | 27.3% | 50.1% |
| Nc1c(C(=O)NC2CCCCC2)sc2nc3c(cc12)C(=O)CCC3 | 85.8% | 110% | 95% | 97.2% | 93.6% | 92.4% | 95% | 91% | 103% | 94.8% |
| CC1(C)CC(OCCCC[P+](c2ccccc2)(c2ccccc2)c2ccccc2)CC(C)(C)N1O | 9.52% (active) | 10.6% | -3.17% (active) | 3.91% (active) | 8.32% (active) | -45.6% (active) | -98.4% (active) | -35.9% (active) | -74.2% (active) | -55.8% (active) |
| CCOC(=O)C(CCC1=NC(C)(C)CC(C)O1)C(=O)OCC (stereo not given) | 46% | 32% | 104% | 106% | 82.3% | 76.3% | 108% | 93.3% | 90.1% | 107% |
| O=C(NNC(=O)c1ccncc1)Nc1ccc([N+](=O)[O-])cc1 | 101% | 99.5% | 111% | 107% | 113% | 103% | 112% | 113% | 101% | 127% |
| CCOc1ccc2c(c1)CC[C@@H]1[C@@H]2CC[C@]2(C)[C@@H](O)[C@@H](O)C[C@@H]12 | 95% | 109% | 107% | 99% | 95% | 91.2% | 96.8% | 94.4% | 102% | 100% |
| S=c1c2ncccc2c(-c2ccccn2)nn1Cc1ccccn1 | 98.9% | 93.7% | 77.1% | 103% | 95% | 73.8% | 105% | 104% | 94.8% | 117% |
| CCCCNC(=O)Oc1ccc(/C(=C(\C)c2ccc(OC)cc2)c2ccc(OCCN3CCCCC3)cc2)cc1 | 0.377% (active) | 7.84% (active) | 70.6% | 69.9% | 38.9% | 43.3% | 44.7% | 44% | 20.1% | 2.55% (active) |
| COc1cc2ccnc(C=O)c2cc1OC | 27.9% | 20.9% | 76.7% | 88.3% | 91% | 90.7% | 60.6% | 74% | 41.8% | 79.5% |
| CC(C)/C(=N/O)c1ccccc1 | 110% | 97.4% | 94.5% | 102% | 112% | 102% | 104% | 107% | 94.5% | 113% |
| O=C(Nc1ccc(OS(=O)(=O)Cc2ccccc2)cc1)C12CC3CC(CC(C3)C1)C2 | 56.8% | 9.75% (active) | 114% | 91.4% | 67.7% | 55.6% | 63.3% | 81.6% | 68% | 103% |
| CCc1cc2n(n1)-c1ncc(C(=O)OC)cc1Oc1ccccc1-2 | 96.7% | 112% | 89.4% | 109% | 94.4% | 97.5% | 96.2% | 102% | 96.8% | 120% |
| C(=C\c1nc2ccccc2s1)/c1ccc(N2CCOCC2)s1 | 48.3% | 45.1% | 99.6% | 95.2% | 67.6% | 53.4% | 61.1% | 30.8% | 56.8% | 113% |
| O=S(=O)(NCCO)c1ccc(OCCOc2ccc(S(=O)(=O)NCCO)cc2)cc1 | 103% | 100% | 95% | 102% | 93.7% | 89.1% | 96.5% | 95.2% | 96.6% | 105% |
